TDP1 cell CPT: DT40-hTDP1 cell growth loss with CPT | chicken DT40 Tdp1-/-;hTDP1 cells + 20 nM CPT, ATP luminescence, 48 h | Potency, µM (doses to about 46.2 µM), hits mostly inhibitors | 420,000 compounds, 12% hits | AID 686979; also: nearly all actives have a fitted effect of over 55% in size
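Chicken DT40 Tdp1-/- cells stably complemented with human TDP1 were seeded at 400 cells/well in medium containing 20 nM camptothecin, exposed to pin-transferred compounds, and grown at 37 °C for at least 48 hr. Viability was read as ATP luminescence.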
TDP1 block: inhibitors of human tyrosyl-DNA phosphodiesterase TDP1 | Potency, µM (series often up to 130 µM), usual class: inhibitors | AID 485290 | recombinant TDP1, AlphaScreen DNA substrate cleavage | 350,000 compounds, 0.28% hits; also: nearly all actives have a fitted effect of over 40% in size
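Steps: enzyme plus compound, 15 min RT; add biotin/phosphotyrosine-FITC oligonucleotide (15 nM final), react 5 min; add donor/acceptor beads (10 ug/ml final), 10 min; read AlphaScreen. Tdp1 at 1 nM final.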
TDP1 cell noCPT: qHTS for Inhibitors of human tyrosyl-DNA phosphodiesterase 1 (TDP1): qHTS in cells in absence of CPT | DT40 Tdp1-/- hTDP1 cells, no CPT, ATP luminescence, 48 h | Potency, µM (series often up to 46.2 µM), usual class: inhibitors | 420,000 compounds, 15% hits; also: nearly all actives have a fitted effect of over 55% in size
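Readout: luminescence from CellTiter-Glo after 30 min in the dark at RT. Cells: DT40 Tdp1-/- with stable hTDP1, 400/well. Exposure: compounds alone, ≥48 hr, 37 °C.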
GCN5L2 inh: GCN5L2 (KAT2A) acetyltransferase inhibition | Q92830 | GCN5L2 HAT assay, ThioGlo1 CoA-SH fluorescence | Potency, µM (highest dose often 58.9 µM), actives largely listed as inhibitors | 390,000 compounds, 0.21% hits
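Titration-based screen in which CoA formation is detected via maleimide probe ThioGlo1 (50uM) turning fluorescent on thiol reaction; substrates H3(1-25) 75uM and acetyl-CoA 70uM, GCN5L2 20nM, 20 min incubation at room temperature.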
PLK1 PBD inh: PLK1 (human) polo-box domain binding inhibition. Plk1 PBD binding of FITC phosphopeptide, fluorescence polarization. Potency, µM, actives largely listed as inhibitors. 360,000 compounds, 2.8% hits. AID 720504; also: series mostly up to about 57 µM; nearly all actives have a fitted effect of over 65% in size
VDR inhibitor: vitamin D3 receptor (human) inhibition; VDR-SRC2-3 peptide fluorescence polarization, 2 h; Potency, µM, hits mostly inhibitors; 400,000 compounds, 0.93% hits; AID 504847
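Fluorescence polarization assay measuring small-molecule disruption of VDR binding to the coregulator peptide SRC2-3. Compounds were pin-transferred (23 nl) into the reagent mix and incubated 2 h at room temperature before reading.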
Numbers stand for hits; - = inactive; ? = inconclusive; . = not tested or not shown; [ ] = another dose, or the depositor's remark. Rows were chosen to be rich in hits. Some 18% of all compounds tested hit in one or more screens of this group. Calls follow the shape of the dose curve; as a rule, active = well fitted curve in the direction sought with a large enough effect; inconclusive = small, poorly fitted or top-dose-only effect, or another doubt; inactive = no such curve, though single readings can be large; an effect the other way counts as inactive or inconclusive.

SMILES	TDP1 cell CPT	TDP1 block	TDP1 cell noCPT	GCN5L2 inh	PLK1 PBD inh	VDR inhibitor
COc1cc2c(cc1OC)CN(C(=O)/C=C/c1cccs1)CC2	1.5µM	-	1µM	-	-	-
Cc1ccc(C)c(N2CCN(C(=O)c3cc(S(=O)(=O)N4CCCCC4)cn3C)CC2)c1	21µM	-	18µM	-	.	-
O=c1c2cnn(-c3ccc(Cl)cc3)c2ncn1Cc1ccc(Cl)cc1Cl	-	-	?	-	.	-
O=C(CSc1nnc(CNC(=O)c2ccccc2)o1)NCC1CCCO1 (stereo not given)	-	-	-	-	-	-
CC(C)c1cccc(-c2csc(C(C)(O)c3cccc(F)c3)n2)c1 (stereo not given)	21µM	.	?	.	-	.
CCn1c(NCc2ccccc2NS(=O)(=O)c2ccc(C)cc2)nc2ccccc21	16µM	-	18µM	-	-	-
CC(NC(=O)c1cc(COc2ccc(-n3cncn3)cc2)on1)c1ccc(F)cc1 (stereo not given)	?	.	?	.	-	.
COc1ccc(-c2nc3ccccc3o2)cc1NC(=O)COc1ccc(C)c(C)c1	.	-	.	-	.	-
Clc1ccccc1-c1ccc2ncnc(NC3CCNCC3)c2c1	?	.	?	-	.	-
COc1cccc(/C=C2\SC(=S)N(CCCC(=O)Nc3cc(C)on3)C2=O)c1	-	-	-	-	-	-
COc1cccc(C)c1NC(=O)C(OC(=O)CNC(=O)c1ccccc1)c1ccccc1 (stereo not given)	.	-	.	.	.	.
Cc1cccc(-c2noc(CN(C3CCCCC3)S(=O)(=O)c3ccc(F)cc3)n2)c1	21µM	-	15µM	-	.	-
O=C(c1cc([N+](=O)[O-])[nH]n1)N1CCSCC1	-	-	-	-	-	-
COc1ccccc1NS(=O)(=O)c1cccc(NC(=O)Nc2cccc(Cl)c2)c1	21µM	-	21µM	-	-	-
CC(=O)Nc1cc(-c2ccncc2)cn2c(-c3ccccc3)cnc12	18µM	.	16µM	.	-	.
Cc1ccc(C)c(NC(=S)c2nc3ccccc3s2)c1	25.9µM	-	?	-	8.44µM	-
CC(Oc1ccc(Br)cc1)C(=O)NCC(c1cccs1)N1CCOCC1 (stereo not given)	-	.	?	-	-	-
CCc1ccc(-c2cc(C)no2)cc1S(=O)(=O)N1CCN(c2ccc(C(C)=O)cc2)CC1	?	-	18.4µM	-	-	-
CO/N=C/CC(=O)c1ccc([N+](=O)[O-])c(CS(=O)(=O)c2ccc(Cl)cc2)c1	?	.	?	-	-	-
Cc1n[nH]c(C)c1CCc1nc2c3ccccc3nc(SCC(=O)Nc3ccccc3F)n2n1	?	-	?	-	-	-
Cc1ccc(NS(=O)(=O)c2cc3c(cc2Cl)CCC(=O)N3)cc1Cl	.	-	.	.	.	.
CCOCCCNC(=S)NCCNc1nc2c(C)cccc2cc1C#N	?	-	?	-	-	-
COc1ccc(C2CC(C)(c3ccc(OC)cc3)Nc3ccccc3N2)cc1 (stereo not given)	?	.	15µM	-	-	-
COc1cccc(NC(=S)NCCN2CCOCC2)c1	-	-	-	-	-	-
COc1ccc(NC(=O)c2cc(C3CCCCN3C(=O)c3cc(OC)c(C)c(OC)c3)on2)c(C)c1 (stereo not given)	?	.	?	.	-	.
SMILES	TDP1 cell CPT	TDP1 block	TDP1 cell noCPT	GCN5L2 inh	PLK1 PBD inh	VDR inhibitor
O=c1[nH]c(/C=C/c2ccccc2F)nc2ccccc12	2.9µM	45µM	2.9µM	-	-	-
Cc1ccc(S(=O)(=O)N2CC3(O)CN(C(=O)OC(C)C)N(C(=O)OC(C)C)CC3(OC(=O)NC3CCCC3)C2)cc1 (stereo not given)	?	.	23.1µM	.	-	.
CCN(CC)C(=O)N1c2ccccc2C=Cc2ccccc21	9.2µM	-	10µM	-	-	-
Oc1cccc(C=NNc2ccccn2)c1	-	.	-	.	-	-
S=C(Nc1ccc(Cl)cc1)c1nc2ccccc2s1	?	-	14.6µM	-	-	-
COc1cc(/C=C/c2ccccc2)cc(OC)c1	-	.	-	.	-	-
O=C1CCCC2=C1C1(CCCC1)N=C(Nc1nc3cc(Cl)ccc3o1)N2	.	-	.	.	.	.
Cc1nnc(NC(=O)c2ccc(S(=O)(=O)N(C)c3ccccc3)cc2)s1	-	-	-	-	-	-
COc1ccc(-n2c(C)c(C(C)=O)c3cc(OC(=O)COc4ccccc4)ccc32)cc1	6.5µM	.	7.3µM	-	.	-

Source: PubChem
